{"source": "the antibiotic and cytotoxicity screens of Wong et al. (2023)", "note": "Hit rate of the full screen: of about 39,000 compounds, about 3,300 (8.5%) were called active. This excerpt belongs to a sample that is enriched for actives.", "data": [{"system": "HepG2", "assay": "cytotoxicity call (relative viability < 0.9)", "settings": "10 µM", "values": [{"smiles": "O=C(O)CCc1n[nH]c(=S)[nH]c1=O", "cytotoxicity call": "inactive"}, {"smiles": "C[C@H](CO)N1C[C@H](C)[C@H](CN(C)Cc2ccccc2)Oc2ccc(NC(=O)CCCCCC(=O)Nc3ccccc3N)cc2C1=O", "cytotoxicity call": "inactive"}, {"smiles": "COc1ccccc1C#Cc1cnc2c(c1)C(=O)N([C@H](C)CO)C[C@@H](C)[C@H](CN(C)S(=O)(=O)c1cn(C)cn1)O2", "cytotoxicity call": "active"}, {"smiles": "C[C@@H]1CN([C@@H](C)CO)C(=O)c2c(c3ccccc3n2C)-c2ccccc2CO[C@@H]1CN(C)Cc1ccc2c(c1)OCCN2C", "cytotoxicity call": "inactive"}, {"smiles": "C[C@@H]1CN([C@@H](C)CO)C(=O)c2cccc(NC(=O)c3ccc(-c4nccs4)cc3)c2O[C@@H]1CN(C)S(=O)(=O)c1ccc(Cl)cc1", "cytotoxicity call": "inactive"}, {"smiles": "COc1ccc(CN(C)C[C@H]2OCCCC[C@H](C)Oc3ccc(NC(=O)Nc4ccc(F)cc4)cc3C(=O)N([C@@H](C)CO)C[C@H]2C)cc1", "cytotoxicity call": "active"}, {"smiles": "C[C@@H]1CN([C@H](C)CO)C(=O)c2cc(C#Cc3ccccc3F)cnc2O[C@@H]1CN(C)S(=O)(=O)c1ccccc1", "cytotoxicity call": "inactive"}, {"smiles": "C[C@H]1CN([C@@H](C)CO)C(=O)c2cc(NC(=O)Nc3ccc(F)cc3)ccc2O[C@H]1CN(C)CC1CCCCC1", "cytotoxicity call": "inactive"}, {"smiles": "C[C@@H]1CN([C@@H](C)CO)C(=O)Cc2cc(NC(=O)Nc3ccc(C(F)(F)F)cc3)ccc2O[C@@H]1CN(C)S(C)(=O)=O", "cytotoxicity call": "inactive"}, {"smiles": "C[C@@H]1CCCCO[C@H](CN(C)S(=O)(=O)c2cccs2)[C@H](C)CN([C@@H](C)CO)C(=O)c2cc(NC(=O)Nc3ccc(C(F)(F)F)cc3)ccc2O1", "cytotoxicity call": "active"}, {"smiles": "CN1CCN(C(=O)C[C@H]2C=C[C@@H](NC(=O)Cc3ccccn3)[C@@H](CO)O2)CC1", "cytotoxicity call": "inactive"}, {"smiles": "CCn1c(Cl)nc2c1c(=O)n(C)c(=O)n2C", "cytotoxicity call": "inactive"}, {"smiles": "CCCCN(CCCC)CC[C@@H](O)c1cc2c(Cl)cc(Cl)cc2c2cc(C(F)(F)F)ccc12", "cytotoxicity call": "inactive"}, {"smiles": "CO[C@H]1CN(C)C(=O)c2ccc(NC(=O)C3CC3)cc2OC[C@@H](C)N(C(=O)CN2CCOCC2)C[C@H]1C", "cytotoxicity call": "inactive"}, {"smiles": "C[C@@H]1CN([C@H](C)CO)C(=O)c2cc(NC(=O)Nc3ccc(F)cc3)ccc2O[C@@H](C)CCCCO[C@@H]1CN(C)S(=O)(=O)c1ccccc1", "cytotoxicity call": "inactive"}, {"smiles": "N=C(N)NCCCCNC(=N)N.O=S(=O)(O)O", "cytotoxicity call": "inactive"}, {"smiles": "C[C@@H]1CCCCO[C@@H](CN(C)Cc2ccc(Cl)c(Cl)c2)[C@H](C)CN([C@H](C)CO)C(=O)c2cc(NC(=O)Nc3ccc(F)cc3)ccc2O1", "cytotoxicity call": "inactive"}, {"smiles": "COc1ccc(NC(=O)Nc2ccc3c(c2)C(=O)N([C@H](C)CO)C[C@@H](C)[C@H](CN(C)Cc2ccc(Cl)c(Cl)c2)O3)cc1", "cytotoxicity call": "inactive"}, {"smiles": "Cc1noc(C)c1NC(=O)N(C)C[C@@H]1Oc2cc(C#CCN(C)C)ccc2S(=O)(=O)N([C@@H](C)CO)C[C@H]1C", "cytotoxicity call": "inactive"}, {"smiles": "CCNC(=S)NCC1CC1", "cytotoxicity call": "inactive"}, {"smiles": "CO[C@@H]1CN(C)C(=O)c2cc(NS(=O)(=O)c3ccccc3)ccc2OC[C@H](C)N(C(=O)NC(C)C)C[C@H]1C", "cytotoxicity call": "inactive"}, {"smiles": "C[C@H](CO)N1C[C@H](C)[C@H](CN(C)Cc2ccc(C(=O)Nc3ccccc3N)cc2)Oc2c(NC(=O)C3CCCCC3)cccc2C1=O", "cytotoxicity call": "inactive"}, {"smiles": "C[C@H]1CN([C@@H](C)CO)C(=O)Cc2cc(NC(=O)NC3CCCCC3)ccc2O[C@H]1CN(C)S(C)(=O)=O", "cytotoxicity call": "inactive"}, {"smiles": "COc1ccccc1-c1cnc2c(c1)C(=O)N([C@H](C)CO)C[C@@H](C)[C@@H](CN(C)C(=O)c1ccncc1)O2", "cytotoxicity call": "inactive"}, {"smiles": "C[C@H](CO)N1C[C@H](C)[C@H](CN(C)Cc2ccc(Oc3ccccc3)cc2)Oc2ccc(NC(=O)Cc3cn(C)c4ccccc34)cc2CC1=O", "cytotoxicity call": "active"}, {"smiles": "COCCCNC(=O)[C@@]1(Cc2ccccc2I)c2ccccc2C(=O)N(Cc2ccccc2OC)[C@H]1c1ccc(CO)cc1", "cytotoxicity call": "inactive"}, {"smiles": "C[C@H]1CCCCO[C@H](CN(C)C(=O)Nc2ccccc2)[C@@H](C)CN([C@@H](C)CO)C(=O)c2cc(NC(=O)Nc3ccc(F)cc3)ccc2O1", "cytotoxicity call": "active"}, {"smiles": "O=C(C[C@@H]1C=C[C@@H](NC(=O)C2CC2)[C@H](CO)O1)NCCCN1CCOCC1", "cytotoxicity call": "inactive"}, {"smiles": "COc1ccc(CN(C)C[C@H]2OCCCC[C@H](C)Oc3ccc(NC(=O)NC4CCCCC4)cc3C(=O)N([C@@H](C)CO)C[C@H]2C)cc1", "cytotoxicity call": "active"}, {"smiles": "C[C@@H]1CN([C@H](C)CO)C(=O)c2cc(NS(=O)(=O)c3ccc(F)cc3)ccc2O[C@@H]1CN(C)S(C)(=O)=O", "cytotoxicity call": "inactive"}, {"smiles": "OCc1ccc(O)cc1", "cytotoxicity call": "inactive"}, {"smiles": "C=CCN1C(=O)[C@@]2(O[C@@H](CCO)[C@H]([Si](C)(C)c3ccc(OC)cc3)[C@H]2C)c2cc(NC(=O)[C@H](C)O)ccc21", "cytotoxicity call": "inactive"}, {"smiles": "C[C@@H]1CN([C@H](C)CO)C(=O)c2cc(NC(=O)Nc3ccc(C(F)(F)F)cc3)ccc2O[C@@H]1CN(C)Cc1ccncc1", "cytotoxicity call": "inactive"}, {"smiles": "CC(C)CC#Cc1ccc2c(c1)O[C@@H](CN(C)C(=O)Cc1ccncc1)[C@H](C)CN([C@H](C)CO)S2(=O)=O", "cytotoxicity call": "inactive"}, {"smiles": "C[C@@H]1CCCCO[C@H](CN(C)C(=O)C2CCCCC2)[C@H](C)CN([C@@H](C)CO)C(=O)c2cc(NC(=O)Nc3ccc(F)cc3)ccc2O1", "cytotoxicity call": "inactive"}, {"smiles": "O=C(O)CCCN1C(=O)CSC1=S", "cytotoxicity call": "inactive"}, {"smiles": "C=CCC[C@H](Cc1ccc(F)cc1)C(=O)OC[C@@H](Cc1c[nH]c2ccccc12)NC(=O)[C@H](CC=C)CC(=O)N(CCO)Cc1ccccc1", "cytotoxicity call": "active"}, {"smiles": "CNC(=O)C[C@@H]1CC[C@@H]2[C@H](COC[C@H](O)CN2C(=O)c2ccc3c(c2)OCO3)O1", "cytotoxicity call": "inactive"}, {"smiles": "O=C(O)CC[C@H]1CCC(=O)N1", "cytotoxicity call": "inactive"}, {"smiles": "Cc1ccc(S(=O)(=O)Nc2ccc3c(c2)C(=O)N([C@@H](C)CO)C[C@@H](C)[C@H](CN(C)C(=O)c2ccccc2)OCCCC[C@H](C)O3)cc1", "cytotoxicity call": "inactive"}, {"smiles": "C[C@@H]1CCCCO[C@@H](CN(C)S(=O)(=O)c2ccc(Cl)cc2)[C@H](C)CN([C@@H](C)CO)C(=O)c2cc(NS(=O)(=O)c3ccc(Cl)cc3)ccc2O1", "cytotoxicity call": "inactive"}, {"smiles": "COc1ccc(CN(C)C[C@@H]2OCCCC[C@H](C)Oc3ccc(NS(=O)(=O)c4ccccc4)cc3C(=O)N([C@H](C)CO)C[C@H]2C)cc1", "cytotoxicity call": "inactive"}, {"smiles": "Cc1ccc(S(=O)(=O)Nc2ccc3c(c2)C(=O)N([C@@H](C)CO)C[C@H](C)[C@H](CN(C)Cc2ccc(Oc4ccccc4)cc2)O3)cc1", "cytotoxicity call": "inactive"}, {"smiles": "CC(=O)N[C@H]1[C@H](O[C@H]2CC[C@]3(C)[C@H]4CC=C5[C@@H]6CC(C)(C)CC[C@]6(C(=O)O[C@H]6OC[C@@H](O)[C@@H](O)[C@@H]6O)[C@@H](O)C[C@@]5(C)[C@]4(C)CC[C@H]3C2(C)C)O[C@H](CO[C@H]2OC[C@@H](O)[C@@H](O[C@H]3OC[C@@H](O)[C@@H](O)[C@@H]3O)[C@@H]2O)[C@@H](O[C@@H]2O[C@@H](C)[C@H](O)[C@@H](O)[C@H]2O[C@@H]2O[C@@H](C)[C@H](O)[C@@H](O)[C@H]2O)[C@@H]1O", "cytotoxicity call": "active"}, {"smiles": "C[C@H]1CN([C@@H](C)CO)C(=O)c2cc(NC(=O)Nc3cccc4ccccc34)ccc2O[C@@H]1CN(C)Cc1ccc(Oc2ccccc2)cc1", "cytotoxicity call": "active"}, {"smiles": "C[C@@H]1CN([C@H](C)CO)C(=O)Cc2cc(NS(=O)(=O)c3ccccc3)ccc2O[C@@H]1CN(C)Cc1ccc(Cl)c(Cl)c1", "cytotoxicity call": "active"}, {"smiles": "C[C@H](CO)N1C[C@H](C)[C@H](CN(C)C(=O)Nc2cccc3ccccc23)Oc2ccc(NC(=O)Nc3cccc4ccccc34)cc2C1=O", "cytotoxicity call": "active"}, {"smiles": "C[C@@H]1CN([C@H](C)CO)C(=O)c2cc(NC(=O)Nc3cccc4ccccc34)ccc2O[C@@H](C)CCCCO[C@@H]1CN(C)Cc1ccc2c(c1)OCO2", "cytotoxicity call": "active"}, {"smiles": "COc1ccc(S(=O)(=O)N(C)C[C@H]2OCCCC[C@H](C)Oc3ccc(NS(C)(=O)=O)cc3C(=O)N([C@H](C)CO)C[C@@H]2C)cc1", "cytotoxicity call": "inactive"}, {"smiles": "CN(C)CCOC(=O)COc1ccc(Cl)cc1.Cl", "cytotoxicity call": "inactive"}, {"smiles": "CN1C(=O)c2cc(NC(=O)c3ccc(F)cc3)ccc2OC[C@@H]2O[C@H](CC(=O)N3CCOCC3)CC[C@@H]21", "cytotoxicity call": "inactive"}, {"smiles": "COc1cccc2c1C(=O)c1c(O)c3c(c(O)c1C2=O)C[C@@](O)(C(=O)CO)C[C@@H]3O[C@H]1C[C@H](N)[C@H](O)[C@H](C)O1", "cytotoxicity call": "active"}, {"smiles": "C[C@@H]1CN([C@@H](C)CO)S(=O)(=O)c2ccc(/C=C/c3ccccc3)cc2O[C@H]1CN(C)C(=O)Nc1cc(F)ccc1F", "cytotoxicity call": "inactive"}, {"smiles": "CN1C[C@]2(CCN(C(=O)c3cn(CCN4CCNCC4)nn3)C2)OC1=O", "cytotoxicity call": "inactive"}, {"smiles": "COc1ccc(-c2cc(=O)c3c(O)cc(OC)c(OC)c3o2)c(OC)c1", "cytotoxicity call": "inactive"}, {"smiles": "C[C@H]1CN([C@@H](C)CO)C(=O)Cc2cc(NC(=O)Nc3ccc(C(F)(F)F)cc3)ccc2O[C@H]1CN(C)C(=O)Nc1ccc2c(c1)OCO2", "cytotoxicity call": "inactive"}, {"smiles": "CC12CCC(O)CC1=CCC1C2CCC2(C)C(c3cccnc3)=CCC12", "note": "(stereo not drawn)", "cytotoxicity call": "inactive"}, {"smiles": "C[C@H](CO)N1C[C@H](C)[C@@H](CN(C)Cc2ccc(C(=O)Nc3ccccc3N)cc2)Oc2ccc(NC(=O)Cc3ccccc3)cc2C1=O", "cytotoxicity call": "inactive"}, {"smiles": "CN(C)CCCNC(=O)C[C@H]1CC[C@@H]2[C@H](COc3ccc(NC(=O)c4ccc5c(c4)OCO5)cc3C(=O)N2C)O1", "cytotoxicity call": "inactive"}, {"smiles": "C=CCOC(=O)[C@H]1[C@@H]2C(=O)O[C@@H](c3ccccc3)[C@@H](c3ccccc3)N2[C@@H](c2ccc(OCCOC(=O)[C@H]3C[C@H]4C(=O)N[C@@H](Cc5ccccc5)C(=O)N4[C@H]3c3ccc(O)cc3)cc2)[C@]12C(=O)Nc1ccccc12", "cytotoxicity call": "inactive"}, {"smiles": "C[C@@H]1CN([C@@H](C)CO)C(=O)c2cc(NS(=O)(=O)c3ccc(Cl)cc3)ccc2O[C@@H]1CN(C)Cc1ccc(C(=O)Nc2ccccc2N)cc1", "cytotoxicity call": "active"}, {"smiles": "C[C@@H]1CN([C@@H](C)CO)C(=O)c2cc(NS(=O)(=O)c3ccccc3)ccc2O[C@@H]1CN(C)S(C)(=O)=O", "cytotoxicity call": "inactive"}, {"smiles": "C[C@@H]1CCCCO[C@@H](CN(C)Cc2ccc3c(c2)OCO3)[C@@H](C)CN([C@@H](C)CO)C(=O)c2cc(NC(=O)Nc3cccc4ccccc34)ccc2O1", "cytotoxicity call": "inactive"}]}]}
